Gli-Sufu block: Gli-Sufu pathway antagonism; inhibition, % at 5 µM; 0.74% of 340,000 active; Sufu-KO-LIGHT fibroblasts, Gli luciferase reporter luminescence;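 active means inhibition above about 55%, limit read from the data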;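 further: 0% = DMSO-treated cells and 100% = wells with medium but no cells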
Shn3 3UTR inh: Schnurri-3 reporter inhibition in Clone20 osteoblasts; Clone20 osteoblast Shn3 3'UTR firefly luciferase, 24 h; inhibition, % at 12.5 µM; 0.52% of 360,000 active;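 active means mean inhibition of at least 75% with every replicate also reaching 75%; inconclusive means mean inhibition at least 75% but some replicate below; inactive means mean inhibition below 75%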;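 further: 0% = median of neutral control wells and 100% = pilot-screen positive control compound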
PAX8 inh HTS: lowers PAX8-driven luciferase in RMG-I cells. inhibition, % at 12.6 µM. RMG-I TPO-luciferase reporter, SteadyGlo, 24 h. 1.2% of 360,000 active. AID 652154;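 active means mean replicate inhibition at least 60% with every replicate also reaching 60%; inconclusive means only one of the two criteria is met; inactive means mean below 60% and not all replicates reaching 60%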;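 further: luciferase light reporting Pax8 driven TPO promoter activity; plate controls were median of neutral control wells for no effect and mitoxantrone controls for full effect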
Beta cell apopt: blocks beta cell apoptosis; INS-1E cytokine-induced death, ATP luminescence, 48 h; percent of positive-control rescue, neutral wells zero; protection from apoptosis, % (concentration not given with the values); 0.8% of 300,000 active; AID 435005;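 active means Every replicate reaches about 75%, or at least half do and their mean reaches it too, limit read from the data; inconclusive means At least half of replicates reach the limit but their mean does not; inactive means Under half of replicates reach the limit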;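 further: 0% = cytokine-treated negative control wells and 100% = positive control rescue; higher means more ATP so stronger rescue from cytokine killing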
Mdm2-MdmX inh: human Mdm2/MdmX binding inhibition; SaOS-2 split-luciferase Mdm2/MdmX complementation, luminescence; 3% of 330,000 active; AID 485346; inhibition, % at 8 µM;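 active means inhibition of at least 50% at 8 µM in the primary screen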
CSC inhib: blocks cancer stem cells; cancer stem cell-like cells viability, luminescence; inhibition, % at 7.5 µM; 1.1% of 300,000 active; AID 2717; in the data active means inhibition above about 75%; inconclusive means no clear call, values can overlap the other calls; tested in HMLE shEcad cells
Mdm2-MdmX conf: confirmation of human Mdm2/MdmX interaction inhibitors; shares compounds with Mdm2-MdmX inh; Mdm2-MdmX binding, luminescent assay; inhibition, % at 8 µM; 55% of 10,000 active; in the data active means inhibition above about 40%
Full FLuc ctr: full-length luciferase inhibition in Mdm2/MdmX counter-screen | inhibition, % at 8 µM | shares compounds with Mdm2-MdmX inh | 77% of 6,200 active | SaOS-2 full-length luciferase counterscreen, luminescence | AID 504607;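 active means mean inhibition at 8 µM reaching about 37%, which flags the compound as non-specific, limit read from the data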;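 further: p53-null SaOS-2 cells with luciferase driven by a doxycycline-inducible promoter; compound on cells about two nights before reading with doxycycline added after day one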
* = called active by the depositor; ? = inconclusive; / = not tested or not shown. Hits are enriched below; roughly 4% of the tested compounds scored in any of these assays.

SMILES	Gli-Sufu block	Shn3 3UTR inh	PAX8 inh HTS	Beta cell apopt	Mdm2-MdmX inh	CSC inhib	Mdm2-MdmX conf	Full FLuc ctr
O=C(Cn1cnc2sc(-c3ccccc3)cc2c1=O)NCc1ccco1	-2	7	/	-2	46	44	/	/
O=C(C[C@H]1C=C[C@H](NS(=O)(=O)c2ccc(F)cc2)[C@@H](CO)O1)NC1CCCCC1	/	/	-32	/	/	/	/	/
COc1ccc(C(C#N)c2nc3ccccc3nc2Cl)cc1 (stereo not given)	13	13	6	-4	52*	6	19	/
O=C(Nc1ccc(F)cc1)N1CC(=O)N2[C@H](CO)[C@H](c3ccc(C4=CCCC4)cc3)[C@H]2C1	/	/	4	/	/	/	/	/
COc1cc(Nc2c3c(nc4ccccc24)CCCC3)cc(OC)c1OC	22	-24	0	-6	68*	-4	64*	76*
CCOC(=O)C1=C(C)N=c2s/c(=C\c3cccc(OCC(=O)O)c3)c(=O)n2C1c1ccccc1OC (stereo not given)	/	9	3	1	6	14	/	/
Cc1ccc(CN2C(=O)N/C(=C\c3ccc(N4CCOCC4)cc3)C2=O)cc1	3	19	/	-3	7	30	/	/
Cc1ccc(C)c(CN2CCC(CNC(=O)Nc3ccc(F)c(Cl)c3)CC2)c1	35	15	22	14	69*	18	33	56*
CCNC(=O)Nc1ccc2c(c1)C(=O)N(C)[C@H]1CC[C@@H](CC(=O)Nc3ccccc3)O[C@H]1CO2	/	/	3	/	/	/	/	/
Cc1cc(C)c2sc(N(CCCN(C)C)C(=O)c3ccc(S(=O)(=O)N(C)Cc4ccccc4)cc3)nc2c1	27	5	22	/	93*	-7	48*	69*
CCN(C)C[C@@H]1Oc2cc(C#CCC3CCCC3)ccc2S(=O)(=O)N([C@@H](C)CO)C[C@H]1C	/	/	18	/	/	/	/	/
C[C@@H]1CN([C@H](C)CO)C(=O)c2cc(NS(=O)(=O)c3ccc(Cl)cc3)ccc2O[C@@H](C)CCCCO[C@H]1CN(C)C(=O)Nc1ccccc1	/	/	41	/	/	/	/	/
O=C1CC(=C(c2ccccc2)c2ccccc2)C(=O)N1CCCCN1CCN(c2cccc(Cl)c2)CC1	11	5	/	-4	60*	113*	37	/
C[C@@H]1CN([C@@H](C)CO)C(=O)c2cc(NC(=O)CCCN(C)C)ccc2O[C@@H](C)CCCCO[C@@H]1CN(C)C(=O)Nc1ccccc1	/	/	7	/	/	/	/	/
COc1ccc(NS(=O)(=O)c2cc(NC(=O)c3ccc(=O)[nH]n3)ccc2C)cc1	-3	7	26	6	52*	/	46*	65*
O=c1[nH]c(=O)n(Cc2ccco2)c2c1C(C(F)(F)F)(C(F)(F)F)N=C(CCC1CCCCC1)N2	-3	41	36	/	62*	23	88*	40*
Nc1c(N(CCC2=CCCCC2)C(=O)COc2ccc(F)cc2)c(=O)[nH]c(=O)n1Cc1ccccc1	0	53	/	97*	53*	74	11	/
Cn1cc(/C=N/NC(=O)c2ccccc2O)c2ccccc21	-11	-41	3	2	11	-9	/	/
COc1ccc2c(c1)c(CC(=O)Nc1ccc(C(C)=O)cc1)c(C)n2C(=O)c1ccc(Cl)cc1	0	12	4	1	-2	-16	/	/
Cc1cc(NC(=O)Cc2ccccc2)nc2c1c(=O)oc1ccccc12	5	1	-13	9	74*	44	32	/
COc1ccc(OC)c(S(=O)(=O)NC2CCN(Cc3ccccc3)CC2)c1	3	0	/	-3	8	2	/	/
N#Cc1cccc(-c2ccc(C3[C@@H]4CN(C(=O)c5ccc6c(c5)OCO6)C[C@H]3N4)cc2)c1 (stereo not given in full)	/	/	6	/	/	/	/	/
CCc1cccc(N=c2c([N+](=O)[O-])nn(-c3ccc4c(c3)OCCO4)n2O)c1	25	0	101*	1	73*	14	77*	62*
COc1ccc(C)cc1Nc1nc(N)c2cc(OC)c(OC)cc2n1	13	0	/	16	51*	6	15	/
COCC(=O)N1[C@@H](CO)[C@@H](c2ccc(-c3ccccc3)cc2)C12CN(C(C)=O)C2	/	/	4	/	/	/	/	/
O=C(Nc1ccc(F)c(Cl)c1)Nc1csc2ccccc12	-13	-11	13	83*	94*	77*	58*	35
CO[C@@H]1CN(C)C(=O)c2ccc(NS(C)(=O)=O)cc2OC[C@@H](C)N(C(=O)NC(C)C)C[C@H]1C	/	/	3	/	/	/	/	/

Assay outcomes (PubChem BioAssay)
